Rows were chosen to be rich in hits. Some 4.6% of all compounds tested hit in one or more screens of this group.
hgDAF12 agonist: agonists of H. glycines DAF-12 nuclear receptor. actives 1.8% (n = 370,000). HEK293 GAL4-hgDAF12 UAS-luciferase reporter, agonist luminescence; normalized to butyrate control. activation, % at 6.8 µM;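 active means activation above a cutoff set at the mean of all screened compounds plus 3 SD, cut at about 10% in these data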;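 further: 0% = DMSO wells and 100% = sodium butyrate wells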
DAX1 inh-1: inhibits human nuclear receptor DAX1; actives 0.99% (n = 340,000); inhibition, % at 6.75 µM; HEK293 Gal4-DAX1 luciferase reporter, luminescence; P51843;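 active means inhibition above the mean over all tested compounds plus 3 SD, cut at about 4.2% in these data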;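 further: 0% = DAX1-transfected cells with DMSO and 100% = empty-vector control cells with DMSO; inhibition shows as a rise in luminescence from relieved DAX1 repression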
Target sequence (P51843 207-470 limits assumed): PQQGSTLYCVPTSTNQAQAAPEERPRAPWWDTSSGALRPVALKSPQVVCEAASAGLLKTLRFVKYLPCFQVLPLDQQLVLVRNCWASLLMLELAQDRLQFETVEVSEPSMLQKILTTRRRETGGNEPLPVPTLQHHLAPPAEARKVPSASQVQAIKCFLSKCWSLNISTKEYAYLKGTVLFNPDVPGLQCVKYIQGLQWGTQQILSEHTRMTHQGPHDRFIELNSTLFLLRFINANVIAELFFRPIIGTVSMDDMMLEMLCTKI
ssDAF12 agonist: activators of S. stercoralis DAF-12 nuclear receptor | HEK293 ssDAF-12/GRIP1 lit1-tk-luc reporter, luminescence; % of 3 µM dafachronic acid response | activation, % at 6.8 µM | actives 1% (n = 370,000) | AID 652126;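 active means activation above the mean over all tested compounds plus 3 SD, cut at about 0.9% in these data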;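 further: 0% = DMSO-only wells and 100% = 3 µM delta7-dafachronic acid wells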
hcDAF12 agonist: activates DAF-12 receptor from parasite H. contortus; HEK293 hcDAF-12 lit1-tk-luc reporter, luminescence; 0% DMSO, 100% Δ7-dafachronic acid; activation, % at 6.8 µM; actives 1.4% (n = 370,000); AID 652067;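 active means activation above the mean of all tested compounds plus 3 SD, cut at about 5.5% in these data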;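 further: 100% = response to 3 µM Δ7-dafachronic acid high control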
DAX1 inh-2: DAX1 (NR0B1) inhibition, primary screen | HEK293T StAR-luciferase reporter, SF-1/DAX-1 repression relief | inhibition, % at 6.8 µM | actives 1.1% (n = 370,000);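 active means inhibition above the mean over all tested compounds plus 3 SD, cut at about 3.6% in these data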;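 further: 0% = DAX-1 cells with DMSO and 100% = cells lacking DAX-1 with DMSO; higher inhibition means more luminescence from relief of DAX-1 repression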
Wee1 degr inh: human Wee1 degradation inhibition, primary screen | reporter increase, % at 5 µM | AID 1321 | HeLa Luc-Wee1K328M stability, luciferase luminescence; 100% = proteasome inhibitor MG132 effect | P30291 | actives 1.2% (n = 220,000);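 active means activation above the mean of all tested compounds plus 3 SD, set per screening run, cut at about 8.8% in these data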;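 further: cells exposed to compound for 20 h before luminescence read; 0% = DMSO alone and 100% = MG132 at 30 µM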
* hit, by the source's call; x = not tested or not shown.

SMILES | hgDAF12 agonist | DAX1 inh-1 | ssDAF12 agonist | hcDAF12 agonist | DAX1 inh-2 | Wee1 degr inh
N#CCOc1nc(N2CCOCC2)nc(N2CCOCC2)n1 | 2.2 | 6.0* | -1.1 | -2.1 | -0.1 | -2.9
CC(C)[C@H](NC(N)=O)C(=O)NNC(=O)COc1cccc(C(F)(F)F)c1 | 0.1 | 6.5* | -2.2 | -0.9 | 0.6 | -1.9
COc1cc(-c2cc(NC=O)c3ncc(-c4ccccc4)n3c2)cc(OC)c1OC | -2.5 | x | -1.1 | -2.5 | -1.1 | x
COC(=O)C1CN(Cc2ccc(Cl)cc2)CCS(=O)(=O)N1Cc1cn(Cc2ccc(Cl)cc2)nn1 (centres undefined) | -3.5 | x | -1.1 | -2.4 | -0.4 | x
O=C(Nc1cc(-c2ccccc2)[nH]n1)c1ccc(Cl)cc1 | 9.8 | 3.4 | 1.7* | 5.1 | 1.4 | 1.2
COCCc1nc2ccc(C(=O)N3CCCCC3COC)cc2o1 (centres undefined) | 0.8 | 0.7 | -0.5 | -3.2 | 0.9 | x
Cc1cc(NC(=O)C(C)C)ncc1NC(=O)c1ccco1 | 0.7 | 5.9* | -0.6 | 0.4 | 0.4 | x
CC(=O)Nc1cccc(NC(=O)Nc2ccc(F)cc2F)c1 | 3.6 | -0.3 | 1.3* | -2.3 | -0.5 | 1.6
C=CCn1c(-c2csc(-c3ccccc3)n2)n[nH]c1=S | 1.8 | -0.6 | -0.9 | -0.8 | 0.0 | -1.1
O=C(CSc1ccc(-c2nc3ccccc3[nH]2)cn1)Nc1ccc2c(c1)OCCO2 | x | 2.7 | x | x | x | 0.2
O=C(CCCCn1ccc(=O)[nH]c1=O)Nc1ccc(O)c(C(=O)O)c1 | -1.2 | 0.4 | -1.1 | -0.1 | -0.5 | x
Cc1ccc2c(c1)N(C(=O)CCC(=O)N1CCC(C(N)=O)CC1)CCO2 | 1.1 | -0.2 | 1.3* | 0.9 | 0.8 | x
Cc1cccc(C(=O)OCC(=O)c2ccc3c(c2)OCO3)c1O | 8.7 | 1.9 | -0.2 | 2.6 | 3.9* | x
COc1ccncc1-c1csc(C(O)c2ccccc2)n1 (centres undefined) | -1.6 | x | -1.4 | -0.8 | -0.2 | x
CC(C)C[C@@H]1COc2cccc(N3CCC[C@H]3CO)c2S(=O)(=O)N1 | 0.5 | x | -0.8 | 2.2 | 3.6* | x
CC(C)(C)C(=O)NC(=S)Nc1cc(C(=O)O)ccc1Cl | 1.5 | 1.2 | -0.9 | -0.3 | 0.2 | 4.4
CC(C)(C)Cc1c(-c2ccc(C#N)cc2)nc2ccc(Cl)cn12 | 1.7 | -0.3 | -1.1 | 0.4 | 0.2 | x
Cc1cccc(C2c3[nH]c4ccccc4c3CCN2C(=O)Cc2n[nH]c(C)n2)n1 (centres undefined) | 3.9 | 1.4 | 1.5* | 3.2 | 0.8 | 5.2
NS(=O)(=O)c1ccc(CCNC(=O)CSc2nc3ccsc3c(=O)n2CCCCCC(=O)O)cc1 | 1.3 | 1.6 | -0.6 | 1.8 | -0.5 | 5.8
COC(=O)C(C(C)C)N(Cc1cc(OC)cc(OC)c1)S(=O)(=O)CCl (centres undefined) | 2.9 | -0.3 | -0.8 | -2.2 | -2.0 | x
c1ccc2c(c1)ccn2CCCN1CCCCC1 | 1.5 | 2.9 | -0.2 | -0.9 | -0.1 | x
O=C(Nc1ccc2c(c1)OCO2)c1c(Cl)nc2sccn12 | 8.8 | 3.4 | -0.2 | 5.9* | 1.9 | 2.0
CN(c1ccc(NC(=O)Cc2c[nH]c3ccccc23)cc1)c1ccccn1 | -1.1 | x | -0.5 | 1.8 | 0.3 | x
CN(C)c1ccc(C(CNC(=O)c2ccccc2F)c2c[nH]c3ccccc23)cc1 (centres undefined) | 1.6 | 0.3 | 0.4 | 3.2 | 0.0 | -0.4
COc1ccc2[nH]cc(C(=O)CN3CCC(C)CC3)c2c1 | 7.1 | 2.7 | 1.3* | 3.4 | 1.2 | 8.4
SMILES | hgDAF12 agonist | DAX1 inh-1 | ssDAF12 agonist | hcDAF12 agonist | DAX1 inh-2 | Wee1 degr inh
COc1ccc(S(=O)(=O)N2CCCCCC2)cc1NC(=O)Cc1n[nH]c(=O)c2ccccc12 | 0.6 | -0.6 | -1.2 | -1.7 | 0.1 | x
NS(=O)(=O)c1ccc(CNC(=S)NC2CCCC2)cc1 | -1.6 | 4.5* | -1.6 | -1.5 | -0.2 | -1.3
COc1ccc(NC(=O)c2ccccc2NC(=O)c2ccccc2)cc1 | 3.7 | -1.8 | -1.2 | 1.2 | -1.0 | x
O=C(Nc1ccc2c(c1)OCCO2)c1cc2sccc2n1Cc1ccccc1 | -8.6 | -1.8 | -2.3 | -4.7 | -2.5 | 3.0
O=C(NCc1ccncc1)c1csc([C@@H]2C[C@H](O)[C@@H](CO)O2)n1 | -1.0 | x | -0.7 | 0.1 | 0.6 | x
O=C(COc1ccc(S(=O)(=O)N2CCOCC2)cc1)NCc1ccco1 | 0.2 | 0.3 | 1.6* | -2.0 | 0.2 | x
Cc1cc(C)cc(NC(=O)COC(=O)CC2CCCC2)c1 | 4.6 | 0.3 | -0.8 | -0.6 | -1.9 | x
S=C(Nc1ccccc1)Nc1ccccc1-n1cccc1 | 0.4 | x | 0.5 | 5.7* | 0.0 | -0.1
Cc1ccc(SCc2nc(N)nc(Nc3ccccc3C)n2)cc1C | 2.5 | 1.9 | 0.8 | 0.2 | 0.1 | -1.3
CC(=O)N/C(=C/c1ccccc1)C(=O)NC(Cc1ccccc1)C(=O)O (centres undefined) | 10.6* | 0.0 | -0.9 | -0.8 | 0.0 | -0.3
COc1ccc(-c2ccc(N)cn2)cn1 | 3.4 | 0.9 | -0.6 | 0.0 | 0.9 | x
C/C(=N/N=C1/NC(=O)CC(C(=O)O)S1)c1ccccc1 (centres undefined) | 2.9 | 2.5 | -1.5 | 0.9 | 0.1 | -0.7
N#Cc1ccccc1OCC(=O)Nc1ccc2c(c1)OCCO2 | 11.7* | 0.9 | -0.5 | 6.5* | 4.1* | x
COc1cccc(C(=O)NCc2ccc3c(c2)OCO3)c1OC | -2.1 | 0.1 | -0.8 | -1.9 | 0.4 | x
Cc1ccc(C(O)c2ncc(-c3ccc(C(F)(F)F)cc3)[nH]2)cc1F (centres undefined) | 3.8 | x | -1.6 | -1.6 | 0.3 | x
COc1ccc(-c2nc3ccc(C)cn3c2Cc2ccccc2)cc1OC | -0.5 | x | -1.4 | -3.0 | -0.6 | x
CCOC(=O)c1sc(N/N=C/c2ccccc2)nc1C | 6.9 | 1.7 | 1.2* | 4.0 | 2.6 | 1.3
O=C1c2ccccc2C(=O)c2c(NCc3cccnc3)cccc21 | 4.2 | 0.0 | -0.7 | -0.6 | -0.6 | 1.6
CC(C)c1nc(SCC(=O)Nc2cccc(S(N)(=O)=O)c2)n[nH]1 | -1.1 | 0.0 | -0.8 | -0.1 | 0.3 | 10.4*
O=C(c1cc(Cl)cc(Cl)c1)N1CC[C@H]2[C@H](CCCN2Cc2ccccc2)C1 | 1.0 | x | -1.6 | -0.3 | -0.8 | x
Cc1ccc(C(=O)NCCc2c[nH]c3ccccc23)s1 | 10.1 | 1.5 | 1.3* | 1.2 | 0.8 | x
COC(=O)C1CCN(C(=O)COC(=O)c2ccc(=O)n(Cc3ccccc3)n2)CC1 | 0.9 | 0.2 | -1.4 | -0.1 | 2.0 | x
COc1cc(C(=O)OC2CC3CCC2(C)C3(C)C)ccc1OC(C)=O (centres undefined) | 5.5 | 4.7* | -0.3 | -1.2 | -0.7 | 0.0
Cc1cccnc1NC(=O)Nc1cccc(F)c1 | 10.9* | 1.7 | -0.1 | 4.0 | 2.3 | x
CCOC(=O)C1(C)CCCN(C(=O)c2ccc3ccccc3c2)C1 (centres undefined) | 0.0 | x | -1.1 | 0.0 | -0.9 | x
CCOC(=O)C(Nc1ccc2ccccc2c1)C(=O)OCC | 5.5 | -0.1 | 0.3 | 5.7* | 0.3 | 1.6
